Assay results as given in PubChem BioAssay (NCI).
This is part of a sample that, as a whole, favours compounds with a hit. Of some 83,000 tested, about 20% had one in any assay.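 How to read the values: 0–100, growth inhibition (40 = 60% inhibited); 0, no net growth; -100 to 0, cell death (-40 = 40% of starting cells died; -100 = all dead).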 Active and inactive are the calls of the source. How the source made its calls: active means growth percent below 10; inactive means the rest.

Tested on: NCI-H226 lung
Test: NCI-60 one-dose screen, 48 h (100 = growth as untreated, 0 = no growth, -100 = all killed)
Settings: 10 µM unless noted

SMILES	growth
C=CCSc1ccc2c(c1)C(N1CCNCC1)=Nc1ccccc1O2	87.4% [8.25 µM] (inactive)
COc1ccc(NC2=CC(=O)C(C)=C(C)C2=O)cc1	97.2% (inactive)
CS(=O)(=O)c1ccc(-c2nc3ccccn3c2-c2nc3ccc([N+](=O)[O-])cc3[nH]2)cc1	92.2% (inactive)
CCOC(=O)c1c(Nc2ccccc2)nn2c(-c3ccco3)c(C#N)cnc12	76.9% (inactive)
COc1ccc(NC(=O)c2sc3nc(-c4cnccn4)cc(-c4cccs4)c3c2N)cc1	35.5% (inactive)
CC(=O)c1ccc(Nc2nc(SC(C)C)nc(-c3ccccc3)c2C#N)cc1	123% (inactive)
COc1ccc(N/N=C/c2c(-c3ccc(S(C)(=O)=O)cc3)nc3ccccn23)cc1	71% (inactive)
O=C1C2=C(C(=O)c3c(O)cccc31)C(c1ccco1)c1sc(=O)[nH]c1S2 (stereo unspecified)	-20.7% (active)
COc1ccc(/C=C2\SC(=Nc3cc(C)on3)NC2=O)cc1	102% (inactive)
COc1ccc(-c2nc3ccc(-c4nnc(SCC(=O)Nc5ccc(C(=O)/C=C/c6ccccc6)cc5)o4)cc3[nH]2)cc1OC	98.2% (inactive)
O=C(CSc1nnc(-c2ccc3nc(-c4ccc(Cl)cc4)[nH]c3c2)o1)Nc1ccc(C(=O)/C=C/c2ccc(Cl)cc2)cc1	86% (inactive)
OC1CCN(CCCOc2c3ccccc3nc3c2oc2ccccc23)CC1	-31.2% (active)
Nc1cc(-c2c[nH]c3ccccc23)nc2cc(-c3c[nH]c4ccccc34)nn12	67.3% (inactive)
N[C@@H](Cc1cn(-c2c3ccccc3nc3ccccc23)nn1)C(=O)O	103% (inactive)
CCN1CCN(S(=O)(=O)c2oc(-c3ccc(Cl)cc3)nc2C#N)CC1	106% (inactive)
OC1CCc2c(-c3ccc4ncnc(N5CCc6cc(F)c(Cl)cc65)c4c3)cncc21 (stereo unspecified)	56.7% (inactive)
O=C(N/N=C/c1ccc([N+](=O)[O-])o1)c1[nH]c2ccc(Br)cc2c1-c1ccccc1	15.8% (inactive)
N#Cc1ccc(C(=O)CSc2nc(Nc3ccc(S(N)(=O)=O)cc3)c3ccccc3n2)cc1	105% (inactive)
COc1cc(/C=C/C(=O)c2cc(OC)c(OC)c(OC)c2)ccc1Oc1nc(NCCO)nc(N2CCOCC2)n1	-1.45% (active)
NC(=O)c1c(NC(=O)c2ccc(C3CCCCC3)cc2)sc2c1CCC(=O)C2	19.6% (inactive)
COc1cc2nc(-c3ccc(C(F)(F)F)cc3)cc(OCCCNCC3CCCO3)c2cc1OC (stereo unspecified)	54.3% (inactive)
Nc1c(C(=O)c2ccc(Br)cc2)oc2nc(-c3cnccn3)cc(-c3cccs3)c12	98.6% (inactive)
Cc1sc2c(c1C)c(=O)nc1c(-c3nc(-c4ccc(F)cc4)no3)n[nH]n12	93.1% (inactive)
COc1cc(/C=C/C(=O)c2ccc(Cl)cc2)ccc1Oc1nc(NCCO)nc(N2CCOCC2)n1	96.5% (inactive)
O=C(Oc1ccc2ccc(=O)oc2c1)c1ccc(Cl)cc1	104% (inactive)
COc1cc(/C=C/C(=O)c2ccccc2)ccc1Oc1nc(NCCO)nc(N2CCOCC2)n1	107% (inactive)
